An excerpt weighted towards active compounds, which were near 12% of everything screened.
HP1b binding inh – HP1-beta chromodomain-methylated histone interaction inhibition. P83916. AlphaScreen HP1-beta / biotin-H3K9me3 peptide binding. Potency, µM (highest dose often 114 µM), most hits filed as inhibitors. hit rate 0.56% among 390,000. AID 540317; also: nearly all actives have a fitted effect of over 70% in size
Target sequence (P83916 whole entry, looked up): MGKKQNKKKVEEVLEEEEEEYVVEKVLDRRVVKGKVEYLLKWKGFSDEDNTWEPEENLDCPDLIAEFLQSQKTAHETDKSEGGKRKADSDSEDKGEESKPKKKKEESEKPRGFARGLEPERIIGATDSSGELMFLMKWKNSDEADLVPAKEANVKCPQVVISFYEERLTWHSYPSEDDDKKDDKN
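Compound inhibition of the preformed complex between 50 nM HP1-beta and 50 nM biotinylated H3K9me3 peptide was read by AlphaScreen. Buffer was PBS pH 7.4 with 0.01% Tween-20. Incubations ran 30 min at room temperature, with 10 ug/mL donor/acceptor beads.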
JMJD2A Tudor inh – blocks the human JMJD2A Tudor domain. O75164. AlphaScreen JMJD2A-Tudor / H3K4me3 peptide binding. Potency, µM (titrated, usually from 114 µM), usual class: inhibitors. hit rate 4.4% among 390,000. AID 504339; also: nearly all actives have a fitted effect of over 50% in size
Sfp inh – blocks B. subtilis Sfp PPTase activity. Q9F4F7. Biochemical Sfp PPTase activity, qHTS. Potency, µM, actives largely listed as inhibitors. hit rate 3.5% among 310,000. AID 1490;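 also: the enzyme is Sfp with the accession as filed and its product quenches rhodamine fluorescence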
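Fluorescence-quenching assay: 15 nM Sfp-PPTase preincubated 15 min at room temperature with compound, then 5 uM rhodamine-CoA and 12.5 uM BHQ-2-labelled YbbR peptide added. Fluorescence (ex 525/em 598 nm) read at start and after 30 min; difference gives rate.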
BAZ2B block – blocks human BAZ2B; Q9UIF8; AlphaScreen BAZ2B-H3K14Ac peptide displacement; Potency, µM (highest dose often 114 µM), usual class: inhibitors; hit rate 4.4% among 360,000; also: nearly all actives have a fitted effect of over 60% in size
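AlphaScreen displacement of biotin-H3(5-23)K14Ac peptide (50 nM final) from BAZ2B (50 nM final) in PBS pH 7.4, 0.01% Tween-20; complex preformed 30 min RT, then compounds (top 110 uM) 30 min RT, beads 20 min dark.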
PLK1 PBD inh – PLK1 (human) polo-box domain binding inhibition; Plk1 PBD binding of FITC phosphopeptide, fluorescence polarization; AID 720504; hit rate 2.8% among 360,000; Potency, µM, actives largely listed as inhibitors; also: series mostly up to about 57 µM; nearly all actives have a fitted effect of over 65% in size
G9a block – blocks human histone lysine methyltransferase G9a. Q96KQ7. G9a H3K9 monomethylation, AlphaScreen, 2 h. Potency, µM (highest dose often 102 µM), hits mostly inhibitors. hit rate 8.8% among 350,000; also: nearly all actives have a fitted effect of over 75% in size
Target sequence (Q96KQ7 913-1193 limits assumed): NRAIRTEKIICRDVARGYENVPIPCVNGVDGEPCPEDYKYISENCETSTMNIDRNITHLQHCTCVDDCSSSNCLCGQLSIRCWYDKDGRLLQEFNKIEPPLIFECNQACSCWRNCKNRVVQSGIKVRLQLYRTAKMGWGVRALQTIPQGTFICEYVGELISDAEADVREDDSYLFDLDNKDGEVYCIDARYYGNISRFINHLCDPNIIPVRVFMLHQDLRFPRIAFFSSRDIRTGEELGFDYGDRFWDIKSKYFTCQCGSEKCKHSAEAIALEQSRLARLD
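Chemiluminescent proximity detection of H3K9 monomethylation, read after 10 min bead incubation in the dark. Reaction: 20 nM G9a, 500 nM biotin-H3K9 peptide, 20 uM SAM cofactor, 2 h, room temperature, following 15 min enzyme-compound preincubation.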
Sfp inh conf – Sfp phosphopantetheinyl transferase inhibition, confirmation; shares compounds with Sfp inh; Sfp PPTase enzymatic assay, qHTS titration; Potency, µM (top dose mostly 114 µM), most hits filed as inhibitors; hit rate 79% among 380; AID 2701
Target sequence (Q9F4F7 whole entry, looked up): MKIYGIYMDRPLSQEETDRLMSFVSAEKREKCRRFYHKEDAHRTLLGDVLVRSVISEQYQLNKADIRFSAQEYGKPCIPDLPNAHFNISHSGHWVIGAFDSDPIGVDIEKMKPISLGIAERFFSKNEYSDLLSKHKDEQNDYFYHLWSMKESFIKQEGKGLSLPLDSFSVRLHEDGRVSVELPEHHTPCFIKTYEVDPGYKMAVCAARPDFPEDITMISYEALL
Sfp gel assay – Inhibits B. subtilis Sfp phosphopantetheinylation. shares compounds with Sfp inh. purified Sfp, gel-based phosphopantetheinylation read-out. Potency, µM, most hits filed as inhibitors. hit rate 20% among 210. AID 2707;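 active = potency below 100 µM; inconclusive = dose-dependent response but potency above 100 µM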;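 also: potency is an IC50 for inhibitors of Sfp transfer activity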
Of the large screens only hits and unclear results are named; the others gave an inactive call (follow-up assays come after a bar, where shown); ! = repeats disagree. Unless noted, calls follow the shape of the dose curve; as a rule, active = well fitted curve in the direction sought with a large enough effect; inconclusive = small, poorly fitted or top-dose-only effect, or another doubt; inactive = no such curve, though single readings can be large; an effect the other way counts as inactive or inconclusive.

O=C(NC(=S)Nc1ccc(NC(=O)c2cccs2)cc1)c1cc2ccccc2o1	none
O=c1nc(SCc2ccccc2Cl)nc(-c2ccc(Cl)cc2)[nH]1	PLK1 PBD inh inconclusive
CN1CCN(Cc2c(C#N)c3ccccc3n2C)CC1	none
COC(=O)c1c(NC(=O)COC(=O)c2ccc(Cl)cc2[N+](=O)[O-])sc2c1CCCCC2	Sfp inh 10µM | Sfp inh conf inconclusive
CCN(CC)CCOCCOC(=O)C1(c2ccccc2)CCCC1	JMJD2A Tudor inh 32µM, Sfp inh 50µM!, G9a block 30µM! (no result: BAZ2B block) | Sfp inh conf inconclusive | Sfp gel assay inactive
c1csc(-c2nn3c(C4COc5ccccc5O4)nnc3s2)c1 (stereo unspecified)	Sfp inh 7.9µM, PLK1 PBD inh 24µM, G9a block 5µM | Sfp inh conf 24µM
COc1ccc2[nH]c(S(=O)Cc3ncc(C)c(OC)c3C)nc2n1 (stereo unspecified)	Sfp inh 45µM, G9a block inconclusive (no result: HP1b binding inh, JMJD2A Tudor inh, BAZ2B block, PLK1 PBD inh) | Sfp inh conf 19µM
O=C(c1cccc([N+](=O)[O-])c1)c1ccc2[nH]c(=O)[nH]c2c1	G9a block 79µM
Cn1cnnc1SCC(=O)NCc1ccccc1	none
COc1ccc(NCC(=O)N/N=C/C(C)c2ccccc2)cc1 (stereo unspecified)	JMJD2A Tudor inh inconclusive, BAZ2B block inconclusive, G9a block 28.2µM
C[C@H](NC(=O)C[C@@H]1CC[C@H]2[C@@H](COC[C@H](O)CN2Cc2ccc(C(F)(F)F)cc2)O1)c1ccccc1	none (no result: HP1b binding inh, JMJD2A Tudor inh, Sfp inh, BAZ2B block, G9a block)
O=C1C2C3C=CC(C3=C(c3ccccc3)c3ccccc3)C2C(=O)N1CCO (stereo unspecified)	none
O=C(/C=C/c1ccccc1)Nc1cccc(S(=O)(=O)Nc2ccccc2F)c1	HP1b binding inh inconclusive, JMJD2A Tudor inh 45µM, Sfp inh 4µM, BAZ2B block 45µM, PLK1 PBD inh 1.2µM, G9a block 1.6µM | Sfp inh conf 3.7µM
CCCCNC(=O)CCCn1c(=O)c2ccccc2n(Cc2ccc(Cl)cc2)c1=O	none (no result: Sfp inh, PLK1 PBD inh)
Cc1ccccc1Cn1c(C)c(CNCCCc2ccccc2)c(C(=O)O)c1C	none (no result: Sfp inh, PLK1 PBD inh)
Nn1cnnc1N/N=C/c1cc(Br)cc(Br)c1O	JMJD2A Tudor inh 89µM, BAZ2B block 32µM
COc1ccc(NC(=O)C2CCCN2C(=O)NC2CCCCC2)c(OC)c1 (stereo unspecified)	none
COc1ccccc1C(=O)CC(=O)c1ccccc1	none (no result: G9a block)
O=C(CC(SCc1ccco1)c1ccc(O)cc1)c1cccs1 (stereo unspecified)	HP1b binding inh inconclusive, JMJD2A Tudor inh inconclusive, Sfp inh 56µM, BAZ2B block inconclusive | Sfp inh conf 7.4µM | Sfp gel assay inactive
C=C[C@](C)(O)CCC=C(C)C	none (no result: HP1b binding inh, JMJD2A Tudor inh, BAZ2B block, PLK1 PBD inh, G9a block)
O=C(NCc1ccco1)c1cc2c(s1)CCCCC2	Sfp inh 3.5µM, BAZ2B block inconclusive | Sfp inh conf inconclusive
O=S1(=O)N=C(Sc2ccc3c(c2)OCCO3)c2ccccc21	none (no result: HP1b binding inh, Sfp inh, BAZ2B block, PLK1 PBD inh, G9a block)
COc1ccc(NC(=O)c2cccn2-c2nnc(N3CCCCC3)s2)cc1	none (no result: Sfp inh, PLK1 PBD inh)
CCCNC(=O)C1(C)CCCN(C(=O)C2(c3ccc(Cl)cc3)CCCC2)C1 (stereo unspecified)	none (no result: HP1b binding inh, JMJD2A Tudor inh, Sfp inh, BAZ2B block, G9a block)
CCc1ccc(NC(=O)c2cc(S(=O)(=O)N3CCCCCC3)ccc2F)cc1	none (no result: Sfp inh, PLK1 PBD inh)
CC1=C(C#N)C(c2ccccc2)C2=C(N1)c1ccccc1C2=O (stereo unspecified)	HP1b binding inh inconclusive, JMJD2A Tudor inh 22.4µM, BAZ2B block 31.6µM, PLK1 PBD inh inconclusive, G9a block 44.7µM
Cc1ccc(C(=O)CSc2nnc3c4ccccc4nc(Cc4ccccc4)n23)cc1	Sfp inh 8.9µM | Sfp inh conf inconclusive | Sfp gel assay inactive
COc1ccccc1CN1C(=O)c2ccccc2C1C(=O)NC1CCC(C)CC1 (stereo unspecified)	JMJD2A Tudor inh inconclusive, PLK1 PBD inh 19µM
CCc1c(C)sc(NC(=O)C2CCCCC2C(=O)O)c1C(N)=O (stereo unspecified)	HP1b binding inh inconclusive, JMJD2A Tudor inh inconclusive, Sfp inh 4.5µM, PLK1 PBD inh inconclusive, G9a block inconclusive | Sfp inh conf 11µM
COc1cccc(C(=O)c2cn(CC(=O)Nc3ccc4c(c3)OCCO4)c3nc(C)ccc3c2=O)c1	none (no result: Sfp inh, PLK1 PBD inh)
CC(C)CNC(=O)C1(C)CCCN1Cc1ccccc1OC(F)F (stereo unspecified)	none (no result: HP1b binding inh, JMJD2A Tudor inh, Sfp inh, BAZ2B block, G9a block)
CCc1ccc(NC(=O)CCn2cnc3ccccc3c2=O)cc1	JMJD2A Tudor inh 79µM (no result: Sfp inh, PLK1 PBD inh)
Nc1nc2c(s1)CCc1c-2cnn1-c1ccccc1	HP1b binding inh 11µM, JMJD2A Tudor inh 25µM, Sfp inh 2.5µM, BAZ2B block 45µM, PLK1 PBD inh 2.7µM, G9a block inconclusive | Sfp inh conf 7.4µM
Cn1c(=O)[nH]c(=O)c2[nH]c(CN3CCN(Cc4ccccc4)CC3)nc21	none
Clc1cc(Cl)c2nc(N3CCCCC3)sc2c1	Sfp inh 10µM, PLK1 PBD inh 24µM, G9a block inconclusive | Sfp inh conf 47µM
CCOc1ccccc1NC(=O)c1c(NC(=O)CCC(=O)O)sc2c1CCCCC2	JMJD2A Tudor inh 45µM, Sfp inh 13µM, BAZ2B block inconclusive, PLK1 PBD inh inconclusive, G9a block 25µM | Sfp inh conf 24µM | Sfp gel assay inactive
CCOc1ccc2nc(SCC(=O)c3ccc(C)s3)sc2c1	Sfp inh 18µM, G9a block inconclusive | Sfp inh conf inconclusive | Sfp gel assay inactive
O=C(NCCCn1ccnc1)c1nn2c(C(F)(F)F)cc(-c3ccc(Br)cc3)nc2c1Cl	HP1b binding inh inconclusive, JMJD2A Tudor inh 45µM, Sfp inh 1.1µM, BAZ2B block 50µM, G9a block 50µM | Sfp inh conf inconclusive
CN(C1CCS(=O)(=O)C1)S(=O)(=O)c1ccccc1 (stereo unspecified)	Sfp inh 11µM (no result: G9a block)
CC(C)C(=O)N1CCC1(C)C(=O)Nc1cccc(Oc2ccccc2)c1 (stereo unspecified)	none (no result: HP1b binding inh, JMJD2A Tudor inh, Sfp inh, BAZ2B block, G9a block)
CC(=O)O[C@H]1C(=O)[C@@]2(C)[C@H]([C@H](OC(=O)c3ccccc3)[C@]3(O)C[C@H](OC(=O)[C@H](O)C(NC(=O)c4ccccc4)c4ccccc4)C(C)=C1C3(C)C)[C@]1(OC(C)=O)CO[C@@H]1C[C@@H]2O (stereo partly specified)	Sfp inh 10µM | Sfp inh conf 30µM | Sfp gel assay inactive
Cc1cc(Sc2nc(NC(C)C)nc(NC(C)C)n2)nc(Cl)n1	none

Assay outcomes as filed in PubChem.
